INHIBITION data for 110 molecules are collected here from ChEMBL document CHEMBL4513216, “Probing the Open Global Health Chemical Diversity Library for Multistage-Active Starting Points for Next-Generation Antimalarials” (ACS Infect Dis, 2020).

In all, about 69,000 compounds went through this assay and about 8,600 (12%) showed an effect of 50% or more. For the sample, strong results were picked, then their nearest neighbours and some compounds at random.

The assay concerns Plasmodium berghei. The assay is described as follows: Screen against P. berghei liver stage (PbLuc), transformed with Luciferase, at 10uM. It is filed as functional, HepG2. The settings on record: tested at 10 uM.
With `O=C(c1ccc[nH]1)N1CCn2cc(CN3CCCC3)nc2C1`, the INHIBITION came out at 18.8%.
The same measure for `CCc1nnc(SC2CCCN(c3cnn(C)c3)C2=O)n1C` (stereo not given): -30.1%; for `CCCn1cc(-c2ccnc(NC3CCCc4ccccc43)n2)c(C)n1` (stereo not given): 72.3%.
The same measure for `Cc1c(CN2CCCC(O)C2)[nH]c2ccc(F)cc12` (stereo not given): 16.5%; for `Cc1ccc(C)c(OCC(O)Cn2ncc3cnn(C)c(=O)c32)c1` (stereo not given): -28.9%; for `CC(NC(=O)c1cc(=O)n(C)c(=O)n1C)c1ccccc1-n1cccn1` (stereo not given): 0.426%.
As for `Cc1nc(C)n(CC2CCCN2CCC(=O)N2CCCCC2)n1` (stereo not given), the figure is -8.11%.
As to `NC(=O)c1cc(-n2cc(-c3cccc(C(=O)O)c3)cn2)cs1`, the INHIBITION was 5.17%.
The same measure for `CCCc1cc(CNC2CCN(c3nc4ccccc4s3)CC2)on1`: 67.8%; for `CNC(=O)CN1CCC(NC(=O)N(C)Cc2c(C)noc2C)CC1`: 34.25%.
The same measure for `Cc1noc(C)c1CNc1cccc(C(=O)N(C)c2ccccc2)c1`: 59.1%; for `CCc1ocnc1C(=O)N1CCC2(CCCN(CC(C)(C)C)C2=O)C1` (stereo not given): 32.2%; for `COCCn1ccc2c(C(=O)NCC3CCCO3)cccc21` (stereo not given): 23.7%.
As to `NC(=O)Cn1ccc(O)c(Cc2ccc(Cl)cc2Cl)c1=O`, the INHIBITION was found to be 71.9%.
As to `O=C(O)c1ccc(S(=O)(=O)Nc2ccccc2F)c(F)c1`, the INHIBITION came out at 14.8%.
With `CCc1ncc(C(=O)N2CC[C@H]3CC[C@@H](C2)N3C)cn1`, the INHIBITION is 61.4%.
Take `COc1ccccc1C1Cn2c(C)cnc2CN1Cc1c[nH]nc1C` (stereo not given): the INHIBITION is on record as -14.2%.
The same measure for `CS(=O)(=O)NC1CCCN(C(=O)Nc2cccnc2N2CCCC2)C1` (stereo not given): 21.1%; for `COCC(C)NC(=O)CSc1ccc(F)c(Cl)c1` (stereo not given): 46.1%; for `Cc1noc(CCCC(=O)NCCc2cc3ccccc3[nH]2)n1`: 7.18%.
The same measure for `O=S(=O)(Cc1ccccc1)c1nnc(N2CCOCC2)s1`: 0%; for `COc1ccc(C[C@H]2CN(C3CCOCC3)CC[C@@H]2OCC2CC2)cc1`: 29.7%; for `Cc1c(Br)cnn1CC(=O)Nc1ccon1`: 34.2%.
As for `CNCC1CCC(c2cc(CN(C)C(=O)c3cnccn3)n(C)n2)CC1` (stereo not given), the figure is 25.8%; as for `Cc1nnc(SC2CCN(c3sccc3C#N)C2=O)s1` (stereo not given), 16.8%.
On to `CCCN1CCN(C(=O)c2cnc(C)nc2)[C@H]2CS(=O)(=O)C[C@H]21`, for which the INHIBITION was determined as 2.15%.
As for `O=S(=O)(c1cn[nH]c1)N1C[C@@H](O)[C@H](N2CCc3ccccc3C2)C1`, the figure is -51.3%; as for `COCCN1CCC2(C1)c1ccccc1S(=O)(=O)N2Cc1ccccc1` (stereo not given), 15.3%.
As for `O=C(Cn1cccnc1=O)NC(Cc1ccsc1)c1ccccn1` (stereo not given), the figure is 41.5%; as for `CNc1cc(C)nc(-c2cc(NCCO)nc3[nH]ccc23)n1`, -28.4%.
The same measure for `CCc1ncc2c(n1)CN(Cc1cnc(C)cn1)CC2`: 25.2%; for `Nc1nc(N)c2c(n1)OC1(CCCN(Cc3nccs3)CC1)C2` (stereo not given): 10.25%.
In the case of `Cc1nnc(NC(=O)CN2CCCC(c3ccn[nH]3)C2)s1` (stereo not given), the INHIBITION is given as 47.1%.
The same measure for `CC(CN1CCC(CCO)CC1)n1cnc2ccccc21` (stereo not given): -0.217%.
The same measure for `Cc1cc(C(=O)N2CC[C@@H](N(C)C)[C@@H]2Cc2ccccc2)no1`: -2.35%; for `Cc1oc2c(c1C(=O)N1C[C@H](O)[C@]3(CCCO3)C1)CCCC2`: 3.95%.
The same measure for `CCOc1cccc(CCNC(=O)Cc2cccc(O)c2)n1`: 37.2%; for `Cc1c(C[S+](C)[O-])cccc1NC(=O)c1cc(Cl)ccn1` (stereo not given): -42.1%; for `CN(C)Cc1ccnc(C2CN(CCCc3ccccc3)CCO2)n1` (stereo not given): 42.6%.
Consider `NCC1CCC(C(NC(=O)C2CC2)c2ccccn2)CC1` (stereo not given), for which the INHIBITION is listed as 29.3%.
The same measure for `CN(C)C(=O)CCC[S+]([O-])Cc1ccc(Cl)c(Cl)c1` (stereo not given): 57.3%; for `N#Cc1ccccc1N1CCN(C(=O)NCC(=O)N2CCCC2)CC1`: -9.1%; for `CCc1n[nH]c(C2CN(CCS(C)(=O)=O)CCO2)n1` (stereo not given): 25.6%.
As for `O=C(O)c1ccccc1-n1cc(CN2CCOC(c3cc[nH]n3)C2)cn1` (stereo not given), the INHIBITION came to 20.7%.
The same measure for `c1ccc(Cn2cc3c(n2)C(CNCC2CCOCC2)OCC3)nc1` (stereo not given): -7.7%; for `CCNC(=O)NC1CCC(Oc2ccccc2C#N)CC1` (stereo not given): 40.2%; for `O=c1n(Cc2cccc(C(F)(F)F)c2)nc2ncccn12`: -39.3%.
As for `O=C(CCCNc1ncccn1)N1CCCC(n2cncn2)C1` (stereo not given), the figure is 27.6%; as for `c1ccc(CCN2CCc3c(ncn3C3CC3)C2)nc1`, -24.7%.
As for `Cc1cnn(CC2CCCN2Cc2nc(N)c3ccccc3n2)c1` (stereo not given), the figure is 31.2%; as for `COc1cccc(CN2CCCCC2c2n[nH]cc2-c2cc(C)no2)c1` (stereo not given), 25.8%; as for `CNC(=O)c1ccc(CN(C)c2ccc(C(F)(F)F)cn2)cc1`, 58.3%.
With `O=C(c1ccc(Br)cc1F)N1CCc2ccncc21`, the INHIBITION is recorded as -4.91%.
`CC(=O)Nc1sccc1C(=O)C(C)(C)C`: the INHIBITION was determined as 77.7%.
Consider `CC(NC(=O)NCCCN(C)S(C)(=O)=O)c1cccc(Cl)c1` (stereo not given), for which the INHIBITION was -15.8%.
The same measure for `Cn1nnc2c1CCN(Cc1ccncc1)C2COCc1ccccc1` (stereo not given): 17.2%; for `Nc1nccc(N2CCC(c3cc(Cc4ccccc4)n[nH]3)CC2)n1`: 78.8%.
As for `CN1CCCN(C(=O)NCCNc2ncccn2)CC1`, the figure is 16.8%; as for `CCN1CCc2cc(-c3cncn3CCNC3CCS(=O)(=O)C3)ccc21` (stereo not given), 27.6%.
The same measure for `c1cnnc(N2CCCC(NCc3cccc4c3OCCO4)C2)c1` (stereo not given): -12.2%; for `Cc1cnc(NC(=O)c2csc(NC3CCCC3)n2)s1`: 89.6%; for `CC(C)NC1CCc2c(ccc(=O)n2CCN2CCCC2=O)C1` (stereo not given): -20.1%.
Regarding `CC(C)CC(c1nc(-c2cnn(C)c2)no1)N1CCCCC1=O` (stereo not given), the INHIBITION came to 38.7%.
As for `CCC[C@H]1CN(Cc2ccc(N(C)C)nc2)C[C@@H]1NC(=O)CCOC`, the INHIBITION is recorded as 62.2%.
Turning to `CCN(CCc1ccccc1)Cn1nc(C)c2c(C)onc2c1=O`, the INHIBITION worked out at 56.1%.
On to `CC(=O)Nc1ccc(Oc2ccc(CN3CCCC3)cc2F)cc1`, for which the INHIBITION stood at 45.1%.
As for `COCCN1CCC2(CC1)CC(NC(=O)C(C)C)c1ccccc1O2` (stereo not given), the figure is 55.5%; as for `Cc1cc(C)c2cc(C(=O)N3CCNC(=O)C3)[nH]c2c1`, 14.3%.
As for `CS(=O)(=O)CCCN1CCN(C(C#N)c2ccccc2)CC1` (stereo not given), the figure is 21.2%; as for `CC(C)c1nc(C2CCCN(C(=O)c3ccc(N(C)C)nn3)C2)no1` (stereo not given), 30.3%.
As for `c1cc2nc(C3CCN(CC4CC4)CC3)nn2cc1N1CCCC1`, the figure is 8.47%; as for `OCC(CO)N1CCC(c2nccnc2Nc2cnccn2)CC1`, -42.9%; as for `COc1ccc(Oc2cncc(C3CCCN3C(C)=O)n2)cc1` (stereo not given), -3.98%.
As to `OC(COCc1ccccc1)CSc1nnc2ccccn12` (stereo not given), the INHIBITION was 42.6%.
As for `CC(C)c1nn(C)c(Cl)c1CNCC(=O)N1CCN(C)CC1`, the INHIBITION is on record as 26.4%.
The same measure for `COc1cc(N2C[C@H]3CN(Cc4ccccn4)C[C@H]3C2)ncn1`: 85.6%.
As to `CCOC(=O)CN1CCC(C(=O)c2cc(F)ccc2F)CC1`, the INHIBITION is 32.6%.
Consider `c1ccc(-c2cc(CN3CCc4cncnc4C3)on2)cc1`, for which the INHIBITION is recorded as -28%.
The same measure for `CCOCCCNC(=O)c1nc2c(s1)CCCN2c1ccc(C)nn1`: 35.8%; for `Cc1cc(C)c2c(C(=O)N(C)C)cc(-c3cnc(N)nc3)nc2c1`: 5.91%; for `CC(=O)N1CCCC1c1nc(N(C)C)ncc1-c1ccccc1` (stereo not given): 1.62%.
For the molecule `O=C(O)c1ccccc1-n1cnc(CN2CCCc3ccccc32)c1`, the INHIBITION is 23%.
With `CC(=O)Nc1nc(-c2ccc(C)c(C)c2)c[nH]1`, the INHIBITION came out at 7.22%.
As for `Cn1cc(CN(CC2(O)CCNC2)C2CCCCC2)cn1` (stereo not given), the figure is 38.5%.
For the molecule `CS(=O)(=O)NCc1ncn2c1CN(CCN1CCCC1)CCC2`, the INHIBITION is recorded as 31.1%.
For the molecule `CCN1CCC2(CC1)NC(=O)c1cc(Br)ccc1-n1nnnc12`, the INHIBITION was 33.3%.
Take `Fc1cccc(Nc2nc(N3CCCC3)nc3c2CNCC3)c1`: the INHIBITION came out at 76.8%.
As for `O=C(Cc1cn2ccccc2n1)N1CCCC(n2ccnc2)C1` (stereo not given), the figure is -43.6%.
As for `O=C(N[C@@H]1CN(Cc2cccs2)[C@@H]2CCCO[C@@H]21)c1cscn1`, the figure is -17.1%; as for `CCc1nn(-c2cc(Oc3cccc(C)c3)nc(C)n2)c(N)c1C#N`, -7.81%.
The same measure for `Cc1nn(CC(C)C)c(N(C)C)c1CNCc1cc2ccccc2[nH]1`: 67.3%; for `CCc1nnc(CN(C)C(=O)CN2CC(c3ccccc3)CC2=O)o1` (stereo not given): 62.4%; for `COc1ccc(F)cc1CSCC(=O)N(C)CCC#N`: 13.6%.
With `O=S(=O)(c1cccs1)N1Cc2nc(COCC3CC3)oc2C1`, the INHIBITION stood at 30.3%.
With `O=C(CO)N1CCCC(N2CCN(c3ccccc3F)CC2)C1` (stereo not given), the INHIBITION amounted to 65.6%.
The same measure for `NC(=O)NC(=O)C(c1ccccc1)N1CCN(Cc2ccsc2)CC1` (stereo not given): 4.52%; for `c1csc(-c2noc(CCCN3CCCC3Cn3cncn3)n2)c1` (stereo not given): -9.76%.
As for `Cc1nn(C)c(C)c1C1COCCN1C(=O)CC(C)(C)C` (stereo not given), the figure is 62.2%.
Regarding `Cc1cnn(Cc2cc(F)ccc2F)c1NC(=O)C1CCOCC1`, the INHIBITION amounted to 72.3%.
The same measure for `CCn1cc(S(=O)(=O)N2CCN(S(=O)(=O)c3ccc(Br)s3)CC2)cn1`: 41%; for `CCN1CCN(C(=O)c2cc(-c3ccc(C)o3)n[nH]2)[C@H]2CS(=O)(=O)C[C@H]21`: -1.04%; for `Cc1cccc(C(=O)N2CCc3ncnc(C4CCOC4)c3CC2)n1` (stereo not given): 15.9%.
As for `CCc1ncc2c(n1)CN(Cc1nc(-c3ccccn3)no1)CC2`, the INHIBITION is given as 47.1%.
For the molecule `Cc1nc(C)n(CC2CCCN2CC(=O)NC2CCOCC2)n1` (stereo not given), the INHIBITION came to 38.5%.
The same measure for `Cc1nc2c(c(N3CCCC(OCc4ccccn4)C3)n1)CCNCC2` (stereo not given): 73%; for `CN(CCO)Cc1nnc(C2CCN(C(=O)C3CCOCC3)CC2)n1C`: 39.1%; for `O=C(Nc1cccnc1)C1=Cc2ccccc2OC1`: -25%.
The same measure for `Cc1csc(NC(=O)CN2CCCC(Cn3nc(C)nc3C)C2)n1` (stereo not given): 0.4%; for `Cn1ncc(NC(=O)Cn2ccc(-c3ccc(F)cc3)n2)n1`: 52.2%.
As for `O=C(c1cccnc1)N1CCN(c2ccc(-n3cccc3)nn2)CC1`, the figure is 0.647%.
